Screening results: PubChem BioAssay, National Center for Advancing Translational Sciences (NCATS)
CtBP-E1A blk: blocks the CtBP interaction with E1A. AlphaScreen GST-E1A/His-CtBP binding, 1536-well; stronger effect = lower value. activity change, % (no concentration beside the values). 340,000 tested, 0.49% active; in the data active means activity change below about -65%; inconclusive means mostly about -30% to -63%
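AlphaScreen with 125 nM GST-E1A and 125 nM His-CtBP (5X stocks) in Tris pH 8.0, 300 mM NaCl, BSA, Tween 20, TCEP. Compounds preincubated 2 h at 37 deg C, then glutathione donor/nickel acceptor beads added for 1 h at 37 deg C in dark.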
VP16 counter: Gal4-VP16 reporter inhibition counter-screen; Drosophila S2 Gal4-VP16 UAS-luciferase, luminescence, 20 h; Potency, µM (series often up to 53.6 µM), for the others: at the top dose activity, negative = inhibition, usual class: inhibitors; 310,000 tested, 3.5% active; AID 2546;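 further: Gal4-VP16 expression switched on by copper sulfate through the metallothionein promoter; potency means the concentration at half of the fitted maximal effect; nearly all actives have a fitted effect of over 50% in size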
RORgamma inh: blocks mouse ROR gamma transcriptional activity; P51450; Drosophila S2 Gal4-RORgamma UAS-luciferase reporter, 20 h; Potency, µM (highest dose often 53.6 µM), without a hit: at the highest dose activity change, negative = inhibition, most hits filed as inhibitors; 310,000 tested, 5.4% active; AID 2551; further: potency means the concentration at half of the fitted maximal effect; nearly all actives have a fitted effect of over 60% in size
Target sequence (P51450 whole entry, looked up, the tested form may be a part): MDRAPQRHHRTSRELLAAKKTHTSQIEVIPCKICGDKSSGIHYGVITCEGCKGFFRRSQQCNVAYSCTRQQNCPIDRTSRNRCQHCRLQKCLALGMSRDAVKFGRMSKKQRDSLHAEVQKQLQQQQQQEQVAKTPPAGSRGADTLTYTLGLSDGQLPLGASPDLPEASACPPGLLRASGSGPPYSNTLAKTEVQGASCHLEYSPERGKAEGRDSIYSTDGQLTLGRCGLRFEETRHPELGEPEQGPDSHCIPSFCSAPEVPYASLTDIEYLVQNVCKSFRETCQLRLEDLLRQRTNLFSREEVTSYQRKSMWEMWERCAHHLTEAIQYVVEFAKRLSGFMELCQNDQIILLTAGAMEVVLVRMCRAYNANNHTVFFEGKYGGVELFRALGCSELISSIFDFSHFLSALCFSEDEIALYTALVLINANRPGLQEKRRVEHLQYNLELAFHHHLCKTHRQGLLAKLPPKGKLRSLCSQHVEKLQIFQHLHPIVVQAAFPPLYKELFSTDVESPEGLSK
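A Gal4/UAS one-hybrid system in insect cells: metallothionein-promoter Gal4–ROR gamma fusion plus Photinus luciferase reporter. Copper sulfate 700 uM final, 20 hr ambient incubation, luminescent detection after 10 min with reagent.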
Six1-Eya2 blk: blocks human Six1 binding to Eya2. AlphaScreen GST-Six1/His-Eya2 binding, biochemical; stronger effect = lower value. activity change, % (concentration not given with the values). 360,000 tested, 0.56% active. AID 651725; in the data active means activity change below about -65%; inconclusive means mostly about -30% to -63%
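GST-Six1 + His-Eya2 (5X stock: 250/500 nM); Tris pH 8.0, 300 mM NaCl, 0.05% BSA, 0.02% Tween 20; GSH donor/Ni acceptor beads; 1 h 37 °C dark; AlphaScreen readout.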
PKM2 activator: increases activity of human pyruvate kinase M2; P14618; purified PKM2, Kinase-Glo ATP luminescence, activation; response scale: 0% is enzyme alone, no compound; Potency, µM (titrated, usually from 57.5 µM), without a hit: top-dose activation, most hits filed as activators; 260,000 tested, 0.34% active; AID 1631; further: potency means the concentration at half of the fitted maximal effect; nearly all actives have a fitted effect of over 55% in size
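Kinase-Glo luminescence reports ATP generated from ADP (0.1 mM) and PEP (0.5 mM) by purified hPK-M2 after 1 h at room temperature, pH 7.2 imidazole buffer; intermediate enzyme activity allows detecting inhibitors and activators.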
Numbers without * were called inactive; [ ] = another dose, or the depositor's remark. Shown are actives, neighbours in structure and some others; about 5.6% of the full set was active somewhere. Unless noted, the call rests on the fitted dose curve; in most records, active means well fitted curve in the direction sought with a large enough effect; inconclusive means small, poorly fitted or top-dose-only effect, or another doubt; inactive means no such curve, though single readings can be large; an effect the other way counts as inactive or inconclusive. On the % scale 0 is the no-effect control and ±100 the full control effect.

How did COc1ccc(C(=O)N2CCN(C(=O)c3ccc(-c4ccccc4)cc3)CC2)cc1OC do in these assays?
CtBP-E1A blk: 3; VP16 counter: 2%; RORgamma inh: 22%; Six1-Eya2 blk: 2; PKM2 activator: 0%

How did CC(C)(C)c1cc(NCc2ccccn2)n2ncc(-c3ccc(Cl)cc3)c2n1 do in these assays?
VP16 counter: inconclusive; RORgamma inh: 0.56µM*; Six1-Eya2 blk: -2; PKM2 activator: -3%

Results for Cc1ccc(/C=N/NC(=O)c2ccc(-n3cccc3)cc2)o1 ?
CtBP-E1A blk: -21; VP16 counter: inconclusive; RORgamma inh: 18µM*; Six1-Eya2 blk: -20

What do the screens show for `CCN1C(=O)c2ccc(C(=O)Nc3c(C)cc(C)cc3C)cc2C1=O`?
CtBP-E1A blk: 5; VP16 counter: -8%; RORgamma inh: -11%; Six1-Eya2 blk: 0; PKM2 activator: -4%[11.5 µM]

How did CC(=O)Nc1cccc(-c2ccnc3c2CC(C(=O)NCc2ccc(N4CCN(C)CC4)cc2)O3)c1 (stereo not drawn) do in these assays?
CtBP-E1A blk: -15; Six1-Eya2 blk: -11

Results for CCOc1cc(NC(=S)NCc2ccco2)c(OCC)cc1NC(=O)CC(C)C ?
CtBP-E1A blk: 7; VP16 counter: -16%; RORgamma inh: inconclusive; Six1-Eya2 blk: 8; PKM2 activator: -15%

What do the screens show for `COc1ccccc1N(CC(=O)N1CCCC1)S(=O)(=O)c1cc([N+](=O)[O-])ccc1Cl`?
CtBP-E1A blk: -7; Six1-Eya2 blk: -1

What do the screens show for `CC(=O)NC1=C(N(C)C2CCS(=O)(=O)C2)C(=O)c2ccccc2C1=O` (stereo not drawn)?
CtBP-E1A blk: 0; VP16 counter: 7.9µM*; RORgamma inh: 2.5µM*; Six1-Eya2 blk: 2; PKM2 activator: 1%

What do the screens show for `CC1CCC2C(=O)N3C(CCC(C)C3c3ccc(-c4ccco4)cc3)C(=O)N2C1c1ccc(-c2ccco2)cc1` (stereo not drawn)?
VP16 counter: 5%[10 µM]; RORgamma inh: 4%[10 µM]

How did COC(=O)C1=C(C)NC(=S)NC1c1ccc(-c2cc(Cl)ccc2Cl)o1 (stereo not drawn) do in these assays?
CtBP-E1A blk: -8; VP16 counter: 4.5µM*; RORgamma inh: 4µM*; Six1-Eya2 blk: -12; PKM2 activator: 0%

Results for CC(=O)c1c(O)cccc1O ?
VP16 counter: -4%; RORgamma inh: inconclusive

How did O=C(N/N=C/c1ccc(-c2cccc(C(F)(F)F)c2)o1)c1ccccc1Br do in these assays?
CtBP-E1A blk: -16; VP16 counter: -91%; RORgamma inh: 11µM*; Six1-Eya2 blk: -22; PKM2 activator: -2%

How did COC(=O)c1sccc1NC(=O)Nc1ccc(C)cc1C do in these assays?
CtBP-E1A blk: -2; VP16 counter: inconclusive; RORgamma inh: inconclusive; Six1-Eya2 blk: -9; PKM2 activator: 2%

Results for O=C(Cn1c(=O)oc2ccccc21)N1CCCC1 ?
CtBP-E1A blk: 0; VP16 counter: -8%; RORgamma inh: 1%; Six1-Eya2 blk: 4

Results for CC(=O)c1cn(CC(=O)Nc2cccc(C)c2C)c2ccccc12 ?
CtBP-E1A blk: -3; VP16 counter: 13µM*; RORgamma inh: inconclusive; Six1-Eya2 blk: 3; PKM2 activator: 3%

Results for O=c1nc(N/N=C/c2c[nH]c3ccccc23)cn[nH]1 ?
CtBP-E1A blk: -86*; VP16 counter: -29%; RORgamma inh: inconclusive; Six1-Eya2 blk: -78*; PKM2 activator: 8%

How did Cc1ccc(-c2nc3cnccn3c2Nc2c(C)cccc2C)o1 do in these assays?
CtBP-E1A blk: 4; VP16 counter: -11%; RORgamma inh: 11µM*; Six1-Eya2 blk: 4; PKM2 activator: -11%

How did CNc1c(C(=O)O)ccc2c1C(=O)c1ccccc1C2=O do in these assays?
CtBP-E1A blk: 0; VP16 counter: inconclusive; RORgamma inh: -22%; Six1-Eya2 blk: -15; PKM2 activator: -29%

Results for O=C(N/N=C/c1cc([N+](=O)[O-])ccc1O)C12CC3CC(CC(C3)C1)C2 ?
CtBP-E1A blk: -9; VP16 counter: 0.71µM*; RORgamma inh: inconclusive; Six1-Eya2 blk: -5; PKM2 activator: 10%

Results for O=S(=O)(c1ccc(Cl)c(Cl)c1)c1snnc1-c1ccccc1 ?
CtBP-E1A blk: -1; VP16 counter: inconclusive; RORgamma inh: 20µM*; Six1-Eya2 blk: -2; PKM2 activator: 0%

What do the screens show for `O=C(Nc1ccc(F)c(Cl)c1)c1csc(COCCO)n1`?
CtBP-E1A blk: 3; Six1-Eya2 blk: 3

What do the screens show for `Cc1nc(-c2nnc(SCC(=O)Nc3cc(Cl)cc(Cl)c3)n2C)cs1`?
CtBP-E1A blk: 5; VP16 counter: -5%; RORgamma inh: -1%; Six1-Eya2 blk: 15; PKM2 activator: 2%

How did CCOC(=O)N/N=C/c1ccc(N(CC)CC)cc1O do in these assays?
CtBP-E1A blk: -5; VP16 counter: inconclusive; RORgamma inh: inconclusive; Six1-Eya2 blk: -13; PKM2 activator: 10%

Results for O=C(NC1CCCCC1)c1cc(C(=O)c2ccccc2Br)c[nH]1 ?
CtBP-E1A blk: 8; VP16 counter: -10%; RORgamma inh: -14%; Six1-Eya2 blk: 0; PKM2 activator: 5%

Results for Cn1c(=N)n(CC(=O)C(C)(C)C)c2ccccc21 ?
CtBP-E1A blk: 8; VP16 counter: inconclusive; RORgamma inh: 11µM*; Six1-Eya2 blk: 11; PKM2 activator: -1%

What do the screens show for `COc1ccc(NC(=S)NC2CCCCC2)c(OC)c1`?
CtBP-E1A blk: 0; VP16 counter: inconclusive; RORgamma inh: 3.2µM*; Six1-Eya2 blk: -12; PKM2 activator: -2%

What do the screens show for `CCOC(=O)N1CCN(C(=S)Nc2ccc(C)c(C)c2)CC1`?
CtBP-E1A blk: 9; VP16 counter: -4%; RORgamma inh: inconclusive; Six1-Eya2 blk: 1; PKM2 activator: -9%

How did CCN(CC)S(=O)(=O)c1ccc2[nH]cc(C(=O)NCCC3=CCCCC3)c(=O)c2c1 do in these assays?
CtBP-E1A blk: -8; VP16 counter: 5µM*; RORgamma inh: 10µM*; Six1-Eya2 blk: -7; PKM2 activator: 5%

What do the screens show for `CC1CCN(C(=O)c2[nH]cnc2C(=O)N[C@@H](CCCCNC(=O)OC(C)(C)C)C(=O)OC(C)(C)C)CC1`?
CtBP-E1A blk: 7; VP16 counter: -20%; RORgamma inh: -45%; Six1-Eya2 blk: 18; PKM2 activator: -12%

What do the screens show for `CCCCOc1ccc(C(=O)Nc2ccncc2)cc1`?
CtBP-E1A blk: 1; VP16 counter: 7.9µM*; RORgamma inh: inconclusive; Six1-Eya2 blk: 0; PKM2 activator: -1%

What do the screens show for `C=CCNC(=O)c1ccc(-c2cccc([N+](=O)[O-])c2)o1`?
CtBP-E1A blk: -3; VP16 counter: -1%; RORgamma inh: 9%; Six1-Eya2 blk: -12; PKM2 activator: 1%

What do the screens show for `O=C(N/N=C/c1ccsc1)c1cc(-c2cccs2)nc2ccccc12`?
CtBP-E1A blk: -19; VP16 counter: 4.5µM*; RORgamma inh: 4µM*; Six1-Eya2 blk: -7; PKM2 activator: -1%
